High-throughput results deposited in PubChem BioAssay by National Center for Advancing Translational Sciences (NCATS).
D1 potentiator: Potentiators of Human D1 Dopamine Receptor: qHTS; potentiation, % at 10 µM; 360,000 tested, 0.036% active; HEK293 TREx D1 cells, calcium flux, dopamine EC20 potentiation; D(1A) dopamine receptor (Homo sapiens), P21728; in the data active = potentiation above about 30%; note: 0% is about no effect
Target sequence (P21728 whole entry, looked up): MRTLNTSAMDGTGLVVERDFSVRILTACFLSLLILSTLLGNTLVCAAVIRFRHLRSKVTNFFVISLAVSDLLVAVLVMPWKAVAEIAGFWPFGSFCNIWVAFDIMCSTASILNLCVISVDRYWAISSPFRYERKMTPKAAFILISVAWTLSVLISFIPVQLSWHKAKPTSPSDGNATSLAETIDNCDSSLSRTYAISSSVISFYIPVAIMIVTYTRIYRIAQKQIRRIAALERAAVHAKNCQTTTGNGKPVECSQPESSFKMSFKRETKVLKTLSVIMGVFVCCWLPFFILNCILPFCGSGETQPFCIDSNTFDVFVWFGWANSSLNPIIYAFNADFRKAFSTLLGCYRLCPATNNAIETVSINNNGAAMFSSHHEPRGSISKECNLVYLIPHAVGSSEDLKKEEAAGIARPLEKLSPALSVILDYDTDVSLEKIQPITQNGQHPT
D1 antag: Antagonist of Human D 1 Dopamine Receptor: qHTS; 360,000 tested, 3.2% active; HEK293 TREx D1 cells, calcium flux, dopamine EC80; hits give low values; activity change, negative = inhibition, % at 10 µM; in the data active = activity change below about -30%; note: % is set by controls: 0 for no effect and ±100 for the full control effect
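HEK293 T-REx cells expressing inducible, force-coupled D1 receptor; no-wash Ca dye, 30–90 min RT. Cmpd → 180 s read at 1 Hz → EC80 DA → 180 s read.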
D1 agonist: Allosteric Agonists of the Human D1 Dopamine Receptor: qHTS; D(1A) dopamine receptor (Homo sapiens), P21728; HEK293 T-REx D1 cells, calcium flux, agonist mode; activation, % at 2 µM; 360,000 tested, 1% active; AID 504660, 2011; note: 0% is about no effect
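Agonism was scored from calcium flux recorded over 180 s (1 read/s) after pintool compound addition, following a 10-cycle baseline. Cells were inducible force-coupled HEK293 TREx D1, plated overnight at 30 C and loaded with no-wash calcium dye.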
TRHR agonist: qHTS for Small Molecule Agonists and Allosteric Enhancers of Human TRH Receptor: Primary Screen for Agonists. Thyrotropin-releasing hormone receptor (Homo sapiens), P34981. TRHR cells, calcium flux fluo-8, FDSS agonist mode. activation, % at 2 µM. 360,000 tested, 0.18% active; note: 0% is about no effect
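Steps: seed TRHR cells overnight; add fluo-8 no-wash Ca dye, RT 30 min–1.5 h; record 10 s baseline; pin-transfer compounds; monitor fluorescence 1 cycle/s for the agonist window. Calcium increases flag candidate agonists.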
Epigenetic derep: Quantitative High-Throughput Screen for Regulators of Epigenetic Control; murine LDR cells, GFP reporter derepression, 30 h; 280,000 tested, 0.2% active; Potency, µM (top dose mostly 53.9 µM), inactives show top-dose GFP activation, usual class: activators; active = well fitted activation curve with a large enough effect; inconclusive = small, poorly fitted or top-dose-only effect; note: potency is the fitted concentration of half-maximal effect; % of control where 0% means no effect; nearly all actives have a fitted effect of over 60% in size
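Murine LDR cells carrying a silenced, genomically integrated CMV-driven GFP reporter were exposed to compound for 30 hours at 37 C. After PBS washes, GFP-positive cells (20–120 um objects) were counted by laser-scanning microplate cytometry.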
TRHR PAM: qHTS for Small Molecule Agonists and Allosteric Enhancers of Human TRH Receptor: Primary Screen for Enhancers; enhancement, % at 2 µM; Thyrotropin-releasing hormone receptor (Homo sapiens), P34981; 360,000 tested, 0.66% active; TRHR cells, fluo-8 calcium fluorescence, EC20 TRH enhancement; in the data active = enhancement above about 30%; note: 0% is about no effect
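TRHR-expressing cells loaded with fluo-8 calcium dye were read kinetically (ex 480/em 530) during compound addition, then stimulated with an EC20 of TRH (10 nM final). Enhancement of the Gq-mediated intracellular calcium response was scored.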
* = called active by the depositor; ? = inconclusive; . = no result given. An excerpt weighted towards active compounds, which were near 4.6% of everything screened. Cut-off read from the data, not from the text of the source, unless noted: active = activation above about 30%; inactive = the rest.

SMILES	D1 potentiator	D1 antag	D1 agonist	TRHR agonist	Epigenetic derep	TRHR PAM
CC(=O)c1ccc(NC(=O)C(C)n2nc(-c3ccccc3)ccc2=O)cc1 (centres undefined)	-0.7	7.0	11.0	1.7	-0.9%	5.2
COc1ccccc1NC(=O)CCN1C(=O)C2C3CCC(C3)C2C1=O (centres undefined)	-6.1	-78.4*	1.0	0.5	.	-1.8
CCOC(=O)Cc1csc(SCC(=O)NC2CCCCC2)n1	-3.4	-13.8	1.1	0.1	0.0%	10.4
Cc1oc(-c2ccc(C(=O)Nc3cc(F)ccc3F)cc2)nc1COc1ccccc1	1.4	7.9	-0.4	-0.2	3.1%	-4.3
CCOc1ccc(S(=O)(=O)Nc2nc3ccccc3nc2Nc2ccc(OC)cc2)cc1	-2.0	-1.7	6.4	-0.3	-0.1%	-2.9
CCCCCCCC/C=C\CCCCCCCC(=O)NCCc1ccc(O)c(O)c1	-2.0	-0.2	-1.0	-0.8	?	8.8
COc1ccc(C(=O)NCC(c2cccnc2)N2CCc3ccccc3C2)cc1OC (centres undefined)	-1.9	5.6	6.5	0.5	0.0%	-1.7
COc1ccc2[nH]c(=O)c(CN(Cc3cccs3)C(=S)Nc3cccc(C)c3)cc2c1	-6.2	-31.6*	3.8	-0.7	-0.6%	-9.0
CCc1ccc(NC(=O)CC2C(=O)OCCN2CC)cc1 (centres undefined)	-5.3	-74.6*	-0.6	1.4	-1.1%	8.2
COc1cc(-c2n[nH]c(=S)n2/N=C/c2cccn2C)cc(OC)c1OC	-2.4	-58.7*	77.9*	18.9	1.1%	2.0
CC(C)(C)c1ccc(/C=N/NC(=O)C2CCCC2)cc1	-6.4	-46.7*	1.8	-0.3	.	-0.7
O=C(NCc1ccccn1)c1n[nH]c(=O)c2ccccc12	-1.2	11.7	6.3	-0.4	-0.2%	16.2
O=[N+]([O-])c1ccc(CN2CCN(c3ccccc3)CC2)o1	9.2	8.5	0.8	0.2	.	3.4
CC(C)CCN(C(=O)Cc1ccccc1F)c1c(N)n(Cc2ccccc2)c(=O)[nH]c1=O	-2.8	-54.6*	0.8	0.8	-2.2%	1.4
Cc1ccc(C(=O)/C=C/c2cn(CC(O)CN3CCCCCC3)c3ccccc23)cc1 (centres undefined)	-3.4	-23.7	59.2*	3.7	0.4%	4.7
CC(=O)Nc1ccc(S(=O)(=O)N2CCC(n3c(C)nc4cccnc43)CC2)cc1	0.7	4.6	-0.3	1.2	4.9%	-3.8
COc1cccc(Nc2nc3cc(C)ccc3nc2NS(=O)(=O)c2ccc(Cl)cc2)c1	-4.2	-50.1*	57.8*	6.1	-1.1%	-1.4
O=C(Nc1ccc(N2CCCCC2)c(Cl)c1)c1ncn[nH]1	1.1	1.5	39.2*	-0.5	-0.9%	12.0
COc1ccccc1CNc1nc2ccccc2n1CCN1CCCCC1	5.0	-35.3*	11.1	0.3	0.0%	-7.1
O=S(=O)(Nc1ccc(-c2ccc(N3CCCC3)nn2)cc1)c1cc(F)ccc1F	-0.2	-6.2	-0.6	-0.1	0.0%	5.1
CC(C)Cc1nnc(NC(=O)CCC(=O)N2CCN(c3ccc([N+](=O)[O-])cc3)CC2)s1	-6.1	0.5	-0.3	-0.4	.	-1.1
COc1ccc2[nH]cc(CCNC(=O)Nc3cc(C)cc(C)c3)c2c1	-1.5	3.6	2.8	-2.1	1.2%	-2.9
Cc1ccc(Cl)cc1NC(=O)c1cc2ccccc2cc1O	-9.3	-45.4*	27.2	3.8	1.1%	-11.3
Oc1c(C=Nc2cccc3cccnc23)sc2ccccc12	0.5	-23.8	158.4*	50.0*	13.2%	9.5
O=C(c1cc(-c2ccccc2)on1)N1CCc2ccccc2C1	-6.1	0.1	1.4	1.1	-1.1%	36.1*
